Laboratory results as given in PubChem BioAssay AID2551 (National Center for Advancing Translational Sciences (NCATS), 2010).
The whole screen tested about 310,000 compounds, of which about 17,000 (5.5%) were called active. Not shown: some 11% with an inconclusive outcome. This is one part of a sample in which actives are shown more often than they occur. Calls come from the whole dose curve; as a rule, active = well fitted inhibition curve with a large enough effect; inconclusive = small, poorly fitted or top-dose-only effect, or effect the other way; inactive = no such curve, though single readings can be large or run the other way.

biological target: Nuclear receptor ROR-gamma (Mus musculus) (UniProt P51450); experiment: qHTS for inhibitors of ROR gamma transcriptional activity; settings: Drosophila S2 Gal4-RORgamma UAS-luciferase reporter, 20 h; series mostly up to 53.6 µM; activity change, negative = inhibition: at the top concentration; note: nearly all actives have a fitted effect of over 60% in size
In short: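 Drosophila S2 cells stably expressing Gal4-DBD/mouse RORγ fusion under metallothionein promoter plus UAS-luciferase; compound 1 h, then 700 uM CuSO4 induction for 20 h at ambient temperature; inhibition read as reduced luminescence.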
% is set by controls: 0 for no effect and ±100 for the full control effect; potency is the fitted concentration of half-maximal effect.

Nuclear receptor ROR-gamma (Mus musculus), sequence (P51450 whole entry, looked up, the tested form may be a part): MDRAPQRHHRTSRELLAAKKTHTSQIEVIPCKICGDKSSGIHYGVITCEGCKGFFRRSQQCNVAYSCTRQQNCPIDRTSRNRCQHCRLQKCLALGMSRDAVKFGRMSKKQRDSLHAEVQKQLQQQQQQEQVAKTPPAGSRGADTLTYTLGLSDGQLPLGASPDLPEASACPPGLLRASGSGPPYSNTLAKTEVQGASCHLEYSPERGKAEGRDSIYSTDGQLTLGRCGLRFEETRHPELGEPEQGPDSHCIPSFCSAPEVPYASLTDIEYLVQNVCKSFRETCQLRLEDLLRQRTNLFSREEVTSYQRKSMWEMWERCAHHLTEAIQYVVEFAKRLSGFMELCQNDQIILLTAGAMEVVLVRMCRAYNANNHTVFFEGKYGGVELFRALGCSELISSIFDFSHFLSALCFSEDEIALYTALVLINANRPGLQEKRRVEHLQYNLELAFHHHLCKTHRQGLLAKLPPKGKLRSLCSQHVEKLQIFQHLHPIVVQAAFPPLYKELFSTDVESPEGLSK

Row | SMILES | Potency | activity change, negative = inhibition
1 | C=CCOc1ccc(/C=N/n2cncn2)cc1OC | – | -5.94% (inactive)
2 | CCN(CC)CCN1C(=O)C2C(C(=O)Nc3ccc(Br)cc3)C3C=CC2(O3)C1C(=O)NC1CCCCC1 (stereo not given) | – | 3.48% (inactive)
3 | Cc1cccc(NS(=O)(=O)c2cc(Cl)ccc2Cl)n1 | – | -5.36% (inactive)
4 | CCc1cccc(CC)c1NC(=S)Nc1ccc2cn[nH]c2c1 | – | -26.6% (inactive)
5 | CC(NC(=O)c1ccco1)c1ccc2c(c1)OCO2 (stereo not given) | – | -5.06% (inactive)
6 | Cc1onc(C(=O)Nc2ccc3c(c2)OCO3)c1[N+](=O)[O-] | – | 36.5% (inactive)
7 | COC(=O)c1ccccc1NC(=O)c1ccccc1NS(C)(=O)=O | inactive | –
8 | O=C(CN1CCN(c2ccc(Cl)cc2)CC1)NCc1cccs1 | – | 11.9% (inactive)
9 | COc1cccc(CNC(=O)Cn2c(=O)oc3cc(S(=O)(=O)N4CCCCC4)ccc32)c1 | – | -5.77% (inactive)
10 | CCc1ccc2[nH]c(=O)c(Cc3ccccc3)c(O)c2c1 | – | 14.8% (inactive)
11 | CCCn1c(NC(=O)C23CC4CC(CC(O)(C4)C2)C3)nc2ccccc21 | 0.708 µM (active) | –
12 | Cc1cccc(N(C)C(=O)c2cc(S(=O)(=O)N3CCCCC3)c[nH]2)c1 | – | 13% (inactive)
13 | CC(C)c1ccc(NC2CCCN(C(=O)c3ccncc3)C2)cc1 (stereo not given) | 2.51 µM (active) | –
14 | O=S(=O)(c1ccc(Br)cc1)c1nc(-c2ccccc2)oc1N1CCOCC1 | – | 18.9% (inactive)
15 | CC1CC(=O)N(CC(=O)Nc2cccc(Cl)c2)c2ccccc2S1(=O)=O (stereo not given) | – | -19.7% (inactive)
16 | O=C(c1cccc(Br)c1)N1CCN(C2=NS(=O)(=O)c3ccccc32)CC1 | – | 24.5% (inactive)
17 | CC(=O)c1ccc(N2CCN(CC(=O)Nc3ccccc3N3CCOCC3)CC2)cc1 | – | 32.1% (inactive)
18 | CCn1cc(/C=C(\NC(=O)c2cc(OC)c(OC)c(OC)c2)C(=O)N2CCN(C)CC2)c2ccccc21 | – | 0.404% (inactive)
19 | Cc1ccc(NC(=O)CN(C)Cc2ccc(F)cc2)c([N+](=O)[O-])c1 | – | 22.8% (inactive)
20 | COCCN(C(=S)Nc1ccccc1OC)C1CCN(C(C)C)CC1 | – | -1.16% (inactive)
21 | CCN(CC)CCCNC(=O)COc1ccc2oc3c(c2c1)CCCC3 | – | 6.93% (inactive)
22 | O=C(Cn1nnc(-c2ccccc2)n1)N/N=C/c1ccc(-c2ccc(Cl)cc2)o1 | 7.08 µM (active) | –
23 | O=C(COC(=O)c1ccc(N2CCCC2=O)cc1)c1ccc(OC(F)F)cc1 | – | 44.5% (inactive)
24 | CC(=O)c1c(O)cc2n(c1=O)-c1ccc(Cl)cc1C2(C)C | 10 µM (active) | –
25 | Cc1ccccc1N(C(=O)CNC(=O)c1cccs1)C(C(=O)NC1CCCC1)c1ccncc1 (stereo not given) | – | 20.7% (inactive)
26 | COc1ccccc1-c1nc(N2CCN(C)CC2)c2ccccc2n1 | – | -14.4% (inactive)
27 | Cc1ccc(C)c(N2CCN(C(=O)CCCCn3c(=O)[nH]c4ccccc4c3=O)CC2)c1 | – | 4.13% (inactive)
28 | CCN1CCCC1CNC(=O)c1cc2c(=O)n(C)c3ccccc3c2n1C (stereo not given) | 3.98 µM (active) | –

Row | SMILES | Potency | activity change, negative = inhibition
29 | COc1cccc(NC(=S)NCCCN2CCOCC2)c1 | – | -6.97% (inactive)
30 | CC(NC(=O)C1CCCN(S(=O)(=O)c2ccc(-n3cnnn3)cc2)C1)c1ccc(F)cc1 (stereo not given) | – | -2.24% (inactive)
31 | Cc1ccc(NC(=S)Nc2ncccc2C)c(C)c1 | 4.47 µM (active) | –
32 | COc1cc(/C=N/n2c(C)n[nH]c2=S)ccc1OCc1ccccc1 | 6.31 µM (active) | –
33 | COc1ccc(OC)c(NC(=O)c2cccc(S(=O)(=O)N3CCN(C(C)=O)CC3)c2)c1 | – | -2.46% (inactive)
34 | S=c1[nH]ccn1-c1ccc(Cl)cc1 | 3.55 µM (active) | –
35 | COc1ccccc1NC(=S)N1CCC(NC(=O)C23CC4CC(CC(C4)C2)C3)CC1 | – | -9.29% (inactive)
36 | CCc1cc(-c2nnc(SCC(=O)NC3CC3)n2C)cs1 | – | 3.75% (inactive)
37 | CC1CCN(C(=O)c2ccc3c(=O)n4c(nc3c2)CCCCC4)CC1 | – | -0.982% (inactive)
38 | CCOC(=O)CNc1nc(Cl)nc(Nc2ccc(OC)cc2OC)n1 | – | 17.4% (inactive)
39 | O=c1c(-c2ccccc2Cl)c[nH]n1-c1ccccc1 | – | 34.3% (inactive)
40 | COc1cccc(N2CCN(c3ccc4nnc(CCC(=O)N5CCN(C)CC5)n4n3)CC2)c1 | – | -7.9% (inactive)
41 | Cc1c2cnn(CC(=O)NCc3ccccn3)c(=O)c2c(C)n1Cc1ccc(Cl)cc1 | – | 4.88% (inactive)
42 | COc1cnc(-c2ccccn2)nc1Oc1ccc(C(C)(C)C)cc1 | 5.62 µM (active) | –
43 | C=CCn1cc(Cl)cc(C(=O)Nc2ccccc2)c1=O | – | 14.3% (inactive)
44 | CCOc1c(CNCc2ccc(C(=O)O)cc2)cccc1OC | – | 3.95% (inactive)
45 | CCCn1c(C(C)Nc2nc(-c3ccc(C)cc3)cs2)nc2cc(Cl)c(N3CCCCC3)cc21 (stereo not given) | 7.08 µM (active) | –
46 | COc1ccc(CCNC(=O)CCC(=O)NC2CCCCC2)cc1OC | – | 16.7% (inactive)
47 | CCc1cccc(CC)c1NC(=S)NCc1ccc2[nH]c(C)cc2c1 | 2.51 µM (active) | –
48 | C=CCn1c(CCNC(=O)c2cccs2)n[nH]c1=S | 17.8 µM (active) | –
49 | Cc1ccc(S(=O)(=O)NCCC(=O)Nc2cccc(S(N)(=O)=O)c2)cc1C | – | -17.4% (inactive)
50 | COc1ccc(O)c(C=Nc2cc(C)on2)c1 | – | -0.282% (inactive)
51 | OCCN1CCN(c2nnc(-c3ccccc3)c3ccccc23)CC1 | – | -1.93% (inactive)
52 | COc1ccc(-n2ncc3c2CC(C)(C)CC3NC(=O)CCc2c(C)nn(C)c2C)cc1 (stereo not given) | – | 17.1% (inactive)
53 | Cc1ccc2c(c1)N(S(=O)(=O)c1cc(-c3cc(C)no3)ccc1C)CCO2 | – | -5.72% (inactive)
54 | O=C(CN1CCN(c2ccccn2)CC1)Nc1ccc(Br)cc1 | – | 6% (inactive)
55 | COc1ccc(NC(=O)C2CCC(CNC(=O)[C@@H]3Cc4ccccc4CN3)CC2)cc1 (stereo not given in full) | – | -28.2% (inactive)
